# Measurements reported in PubChem BioAssay (NCI).
# About 83,000 compounds went through this panel and 20% of them were active in at least one assay; those are over-represented in the sample as a whole.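 Results are percent growth after 48 hours of single-concentration exposure. 100 means growth as in untreated cells, lower positive values show inhibition; negative values down to -100 show cell death.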 A number with no mark means an inactive call. The source made the active and inactive calls. How the source made its calls: active means growth percent below 10; inactive means the rest.
# What was measured:
# Test in all cases: NCI-60 one-dose screen, 48 h (100 = growth as untreated, 0 = no growth, -100 = all killed)
# Details in all cases: 10 µM unless noted
# SR leukemia = system: SR leukemia
# RPMI-8226 leukemia = system: RPMI-8226 leukemia
# OVCAR-8 ovarian = system: OVCAR-8 ovarian
# OVCAR-4 ovarian = system: OVCAR-4 ovarian
# SK-OV-3 ovarian = system: SK-OV-3 ovarian
# IGROV1 ovarian = system: IGROV1 ovarian
# OVCAR-3 ovarian = system: OVCAR-3 ovarian
# HS 578T breast = system: HS 578T breast
# NCI/ADR-RES ovarian = system: NCI/ADR-RES ovarian
# T-47D breast = system: T-47D breast
# MDA-MB-435 melanoma = system: MDA-MB-435 melanoma
# SW-620 colon = system: SW-620 colon
# MCF7 breast = system: MCF7 breast
# HCT-116 colon = system: HCT-116 colon
# HCC-2998 colon = system: HCC-2998 colon
# KM12 colon = system: KM12 colon
# OVCAR-5 ovarian = system: OVCAR-5 ovarian
# BT-549 breast = system: BT-549 breast
SMILES,growth (SR leukemia),growth (RPMI-8226 leukemia),growth (OVCAR-8 ovarian),growth (OVCAR-4 ovarian),growth (SK-OV-3 ovarian),growth (IGROV1 ovarian),growth (OVCAR-3 ovarian),growth (HS 578T breast),growth (NCI/ADR-RES ovarian),growth (T-47D breast),growth (MDA-MB-435 melanoma),growth (SW-620 colon),growth (MCF7 breast),growth (HCT-116 colon),growth (HCC-2998 colon),growth (KM12 colon),growth (OVCAR-5 ovarian),growth (BT-549 breast)
Cc1nc2c(c(N3CCCc4ccccc43)n1)CCC2,2.73% (active),11.2%,11%,42.4%,5.28% (active),24.5%,-41.2% (active),23%,9.25% (active),45.3%,1.15% (active),22.5%,14.6%,-17% (active),18.3%,0.58% (active),,
CN(Cc1cnc2nc(N)nc(N)c2n1)c1ccc(C(=O)N[C@@H](CCc2nn[nH]n2)c2nn[nH]n2)cc1,29.2%,,32.8%,91%,82.8%,45.6%,53%,76.2%,40.4%,75.9%,38.5%,20.1%,17%,18.3%,52.6%,33%,56.1%,53.2%
COc1ccc(-c2nc(SCC(=O)Nc3nc(-c4ccccc4)cs3)[nH]c(=O)c2C#N)cc1,,93%,101%,109%,81.6%,88.3%,107%,78%,95.5%,84.3%,101%,97.4%,96.4%,86%,87.5%,108%,84.6%,92.4%
Cc1ccc2[nH]c(=O)c3c(c2c1)OC(N)=C(C#N)C31c2cc(Br)ccc2-c2ccc(Br)cc21,72.2%,3.77% (active),,21%,91.8%,40.1%,58.9%,70.8%,82.3%,39.4%,59.7%,40%,34%,67.8%,70.5%,52.4%,61.1%,82.5%
Cc1ccc2c(c1)Sc1c(ccc3ccccc13)N2,,50.4%,72.3%,73.5%,73.1%,42.3%,70.8%,66.4%,57.3%,47.2%,81.6%,73.7%,56.5%,29.1%,67.6%,55.1%,109%,81.2%
CCSC1=NC2C(N(CC)C(=O)N2CC)N1/N=C/C=C/c1ccccc1[N+](=O)[O-] (stereo not given),15.1%,,8.6% (active),42.6%,28%,15.3%,-2.75% (active),6.38% (active),4.68% (active),63.3%,-37.4% (active),16.7%,12.3%,4.16% (active),11%,10.1%,22.8%,10.1%
O=[N+]([O-])c1ccc(Sc2cccc[n+]2[O-])c2nonc12,1.31% (active),,82.5%,40.9%,108%,6.59% (active),-8.18% (active),24.8%,84.8%,54.9%,97.9%,23.5%,25.5%,2.05% (active),98.4%,68.6%,,109%
O=C(O)CN1C(=O)CCC1=O,112%,,99.4%,,104%,118%,115%,115%,112%,90.4%,102%,114%,92%,,110%,104%,101%,103%
N#Cc1c(N)nc(NCCO)nc1-c1ccc(F)cc1,99.3%,,99.7%,95.6%,84.9%,102%,110%,92.5%,105%,79.7%,104%,99.8%,97.3%,93.7%,105%,103%,105%,98.6%
CCCCCS(=O)(=O)Nc1ccc(C(=O)O)cc1,95.7%,,106%,103%,99.2%,101%,110%,110%,102%,89.2%,106%,106%,97%,102%,114%,103%,111%,107%
Cc1ccc(N(C(=O)CCc2c[nH]c3ccccc23)[C@H](C(=O)Nc2ccc(Cl)cc2)c2cccc([N+](=O)[O-])c2)cc1,72.9%,,87.8%,99.1%,90.8%,78.7%,96.9%,82.3%,70.1%,72.5%,81.3%,69.1%,90.1%,79.8%,87.8%,60.6%,98.4%,69.7%
N#C/C(=C\c1ccc(Br)cc1)n1nnc2cc(F)c(F)cc21,6.06% (active),,8.14% (active),29.8%,62.5%,6.79% (active),2.19% (active),56.1%,1.66% (active),-1.87% (active),4.75% (active),13.2%,14%,15.3%,40%,10.3%,3.24% (active),
COc1nc2c(c(=O)n1C)CN(c1ccccc1)C(=O)CN2C,51.5% [100 µM],,47.4% [100 µM],53.4% [100 µM],62.5% [100 µM],37.6% [100 µM],56.5% [100 µM],59.9% [100 µM],54.2% [100 µM],26.8% [100 µM],66.2% [100 µM],69.3% [100 µM],24.2% [100 µM],49.1% [100 µM],90.4% [100 µM],39.1% [100 µM],79.9% [100 µM],24.7% [100 µM]
COc1cc(/C=C/C(=O)c2ccc(Nc3nc(Nc4ccc(F)cc4)nc(Nc4ccc(Cl)cc4)n3)cc2)cc(OC)c1OC,-5.99% (active),,31.7%,31.8%,105%,54.8%,190%,59.1%,38.9%,61.9%,69.3%,35.3%,28.5%,22.9%,-1.48% (active),56%,81.3%,
CCCCCCCCCCN(CCCCCCCCCC)CC(=O)c1ccc2cc(Br)c3ccccc3c2c1,-28.5% (active),,86.9%,77.4%,104%,-79.5% (active),51.2%,,64.8%,72.1%,33.3%,-94.2% (active),99%,-22.8% (active),,-13.9% (active),,72%
O=C(Nc1ccccc1-c1nc2ccccc2c(=O)[nH]1)c1cc2ccccc2[nH]1,,98%,87.4%,105%,78.4%,69.2%,102%,85.8%,98.1%,70.1%,106%,94.2%,68%,83.5%,104%,88.2%,95.3%,85.3%
Cc1cccc(Cc2cnc(NC(=O)c3ccc4nnsc4c3)s2)c1,95.2%,,96.5%,98.3%,91.8%,97.9%,104%,109%,90%,57.8%,82.7%,80.5%,95%,87.7%,87.5%,77.9%,84.4%,105%
